Common to all, as to assay: NCI-60 one-dose screen, 48 h (100 = growth as untreated, 0 = no growth, -100 = all killed)
Holding throughout (details): 10 µM unless noted

Assay [1] relates to SK-MEL-2 melanoma.
Assay [2] concerns SN12C renal.
Assay [3] relates to UO-31 renal.
The test system of assay [4] is TK-10 renal.
Assay [5] relates to CAKI-1 renal.
For assay [6], the system named is CCRF-CEM leukemia.
Assay [7] deals with MOLT-4 leukemia.
For assay [8], the system named is RPMI-8226 leukemia.
Assay [9] relates to OVCAR-8 ovarian.
Assay [10] deals with OVCAR-5 ovarian.
Assay [11] has as its system OVCAR-4 ovarian.
The test system of assay [12] is IGROV1 ovarian.
Assay [13] deals with HS 578T breast.
For assay [14], the system named is NCI/ADR-RES ovarian.
In assay [15] the test system is EKVX NSCLC.
The test system of assay [16] is ACHN renal.
Assay [17] relates to A498 renal.
Assay [18] deals with SR leukemia.
Assay [19] has as its system SK-OV-3 ovarian.
For assay [20], the system named is OVCAR-3 ovarian.

Compounds without any hit were thinned out: in the full panel of roughly 83,000, 20% have a hit.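 Testing used 96-well plates and a 48-hour single-concentration exposure. Example: -40 means 40% of the starting cells died.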 Unmarked numbers belong to inactive results. Activity calls are given as the source filed them. Rule for the calls: active = growth percent below 10; inactive = the rest.

In the case of `O=C(/C=C/C12c3ccccc3C(c3ccccc31)C1C(=O)N(c3ccc(Cl)cc3)C(=O)C12)c1ccccn1` (stereo not drawn), the growth in assay [1] is -19.2% (active); in assay [2], -44.8% (active); in [3] it was -98.5% (active); in assay [4] it was -33.4% (active); in [5] it was -9.86% (active); in assay [6], 13.1%. Further, the growth in assay [7] is 20%; in assay [8], 3.98% (active); in assay [9], 21.1%; in [10], -43.3% (active); in assay [11] it was -6.96% (active); in [12], -36.6% (active). The growth in assay [13] was 13.9%; in [14] it was 8.16% (active).
Take `O=C(Nc1ccccn1)[C@H](O)[C@@H](O)C(=O)N1CCOCC1`: the growth was 109% in assay [15]; 97.3% in [2]; 104% in assay [3]; 96.2% in assay [4]; 112% in assay [16]; 105% in assay [5]. In addition, the growth was 108% in [17]; 98.6% in assay [6]; 105% in assay [7]; 120% in assay [18]; 106% in assay [8]; 96.7% in assay [9]. In addition, the growth in assay [10] is 118%; in assay [11] it was 123%; in assay [19], 105%; in assay [12] it was 105%; in [20], 107%; in assay [13], 104%. The growth in [14] is 104%.
Turning to `CCCCCCCSc1ccc(C(=O)O)cc1`, the growth in assay [1] is 103%; in assay [2], 93.2%; in [4] it was 105%; in assay [16], 94.6%; in assay [5], 103%; in assay [17] it was 97.5%. In addition, the growth in assay [6] was 91.5%; in assay [7], 106%; in [18], 104%; in assay [8] it was 92.1%; in assay [9] it was 95.7%; in assay [10] it was 110%. In addition, the growth in assay [11] was 93.9%; in [19], 102%; in [12], 101%; in assay [20] it was 118%; in assay [13] it was 128%; in assay [14], 109%.
For `Nc1c(C(=O)c2ccccc2)nnc2ncnn12`, the growth is 92% in [1]; 101% in assay [2]; 101% in assay [3]; 96% in assay [4]; 104% in assay [5]; 71.2% in assay [17]. Also, the growth in [6] was 98.4%; in [7], 95.8%; in assay [18], 94.6%; in assay [8], 101%; in assay [9] it was 107%; in [10] it was 121%. In addition, the growth in assay [11] is 116%; in assay [19], 98%; in assay [12] it was 106%; in assay [20], 105%; in [14], 107%.
Take `CCN(CC)CC(=O)Nc1cccc(C(=O)OC(C)C)c1`: the growth in [1] was 81.9%; in assay [2] it was 107%; in [3] it was 89.7%; in [4], 87.5%; in assay [17] it was 140%; in assay [6] it was 86.6%. Moreover, the growth was 96.2% in [7]; 95.2% in [18]; 105% in assay [8]; 108% in assay [9]; 104% in assay [10]; 103% in [11]. For the same compound, the growth was 101% in [19]; 104% in assay [12]; 103% in assay [20]; 120% in [13]; 97% in assay [14].
As to `Fc1ccc(Nc2ccc3cc(OCCCN4CCOCC4)ccc3n2)cc1F`, the growth is 61.2% in assay [15]; 68.4% in assay [2]; 19.5% in [3]; 66.6% in assay [4]; 67.2% in [16]; 70.7% in assay [5]. Also, the growth in assay [17] is 36.8%; in assay [6], 75.4%; in assay [7], 61.9%; in assay [18], 8.16% (active); in assay [8] it was 49.5%; in [9] it was 66.8%. Also, the growth in assay [10] is 56.8%; in assay [11], 49.4%; in assay [19], 72.8%; in assay [12] it was 72.8%; in assay [20], 68.1%; in [13], 40.6%. In addition, in [14], the growth is 59.8%.
Consider `O=C(CC12CC3CC(CC(C3)C1)C2)NCCOCCOCCNC(=O)c1cc2c(o1)C(=O)c1ccccc1C2=O`, for which the growth in assay [1] is -42% (active); in [3], -60.1% (active); in assay [4] it was -27.1% (active); in assay [16], -74% (active); in [5] it was -65.8% (active); in [6] it was 12.6%. The growth was -4.92% (active) in [7]; 9.52% (active) in [18]; -2.31% (active) in assay [9]; -96.9% (active) in [10]; -99.1% (active) in assay [11]; -43.9% (active) in assay [12]. Also, the growth in assay [20] was -40.8% (active); in assay [13] it was -24.6% (active); in assay [14] it was -24.6% (active).
As for `CNC(=O)c1cc(Oc2ccc3nc(NC(=O)Nc4cc(C(F)(F)F)cc(C(F)(F)F)c4)sc3c2)ccn1`, the growth in assay [15] was -18.7% (active); in assay [2], -18.7% (active); in [3] it was -69.9% (active); in [4], -54.8% (active); in assay [16], -52.9% (active); in assay [5] it was -17.6% (active). The growth in assay [17] was -58.8% (active); in assay [6], 7.33% (active); in assay [7], 0.825% (active); in [18], -27.6% (active); in assay [8], -14.1% (active); in [9], -68.2% (active). Also, the growth is -26.1% (active) in assay [10]; -77.2% (active) in assay [11]; -58% (active) in assay [19]; -48.5% (active) in assay [12]; -76.5% (active) in [20]; -20.4% (active) in [13]. Further, the growth in assay [14] was -38.2% (active).

Values taken from PubChem BioAssay (NCI).
